Several values for one entry are separate records, joined by “and”; a condition that tells them apart may be missing. Equal entries are not always repeated. Among all 5,500 compounds or so, about 2,000 (36%) were called active. Another 18% or so got no clear call; they are omitted. No stated cut-off is given here; in the data, active means normalized growth mostly below about 0.91 (no sharp cut-off); inconclusive means no clear call, values can overlap the other calls; inactive means mostly above about 0.92. The list shows a part of the results.
Assay: chemical genetic growth profiling, strain panel (AID 1159580);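 further: tested at 20 µM; growth read once vehicle control cultures reached saturation at 30 °C; 1 = growth at the plate median or of vehicle wells; lower values mean less growth of the strain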
Conditions: S. cerevisiae deletion strains, growth OD

Measured: normalized growth

COc1cc(OC)c2c(c1)O[C@H](c1ccc(OC)c(OC)c1)[C@@H](O)C2
inactive: locus YAL021C, strain ccr4, active compounds read low 1.01 | locus YAL026C, strain drs2, active compounds read low 0.961 | locus YAL030W, strain snc1, active compounds read low 0.998 | locus YBL061C, strain skt5, active compounds read low 0.989 | locus YBR009C, strain hhf1, active compounds read low 1 | locus YBR021W, strain FUR4, active compounds read low 1.06 | locus YBR023C, strain chs3, active compounds read low 1 | locus YBR171W, strain sec66, active compounds read low 0.971 | locus YBR229C, strain ROT2, active compounds read low 1.01 | locus YBR231C, strain swc5, active compounds read low 0.981 | locus YBR279W, strain paf1, active compounds read low 1 | locus YCL011C, strain gbp2, active compounds read low 0.986 | locus YCL016C, strain dcc1, active compounds read low 1.02 | locus YCL029C, strain bik1, active compounds read low 1.02 | locus YCL061C, strain MRC1, active compounds read low 0.996 | locus YCL069W, strain vba3, active compounds read low 0.968 | locus YCR088W, strain abp1, active compounds read low 0.984 | locus YDL005C, strain med2, active compounds read low 0.985 | locus YDL035C, strain GPR1, active compounds read low 1.04 | locus YDL040C, strain nat1, active compounds read low 0.992 | locus YDL074C, strain BRE1, active compounds read low 1.11 | locus YDL101C, strain DUN1, active compounds read low 1.02 | locus YDL134C, strain PPH21, active compounds read low 1.09 | locus YDL185W, strain tfp1, active compounds read low 1.03 | locus YDL192W, strain arf1, active compounds read low 1 | locus YDR001C, strain nth1, active compounds read low 0.989 | locus YDR069C, strain doa4, active compounds read low 0.976 | locus YDR101C, strain arx1, active compounds read low 0.99 | locus YDR137W, strain rgp1, active compounds read low 0.949 | locus YDR159W, strain sac3, active compounds read low 0.95 | locus YDR162C, strain NBP2, active compounds read low 1.03 | locus YDR195W, strain ref2 0.976 | locus YDR297W, strain sur2, active compounds read low 0.988 | locus YDR318W, strain mcm21, active compounds read low 1.01 | locus YDR334W, strain swr1, active compounds read low 0.977 | locus YDR335W, strain msn5, active compounds read low 0.983 | locus YDR388W, active compounds read low 1.03 | locus YDR392W, strain spt3, active compounds read low 0.909 | locus YDR502C, strain sam2, active compounds read low 1.02 | locus YEL003W, strain gim4, active compounds read low 0.984 | locus YEL037C, strain rad23, active compounds read low 0.985 | locus YEL061C, strain CIN8 (second series), active compounds read low 0.976 | locus YER015W, strain faa2, active compounds read low 1.01 | locus YER016W, strain bim1, active compounds read low 0.992 | locus YER110C, active compounds read low 0.998 | locus YER111C, strain swi4, active compounds read low 0.994 | locus YER155C, strain BEM2 (second series), active compounds read low 0.947 | locus YER155C, strain BEM2, active compounds read low 1.01 | locus YER167W, strain BCK2, active compounds read low 1.01 | locus YFR010W, strain ubp6, active compounds read low 0.956 | locus YGL078C, strain dbp3, active compounds read low 1.02 | locus YGL086W, strain mad1, active compounds read low 1 | locus YGL167C, strain pmr1, active compounds read low 1 | locus YGL173C, strain kem1, active compounds read low 0.983 | locus YGL227W, strain vid30, active compounds read low 0.982 | locus YGL240W, strain doc1, active compounds read low 1 | locus YGL248W, strain PDE1, active compounds read low 1.05 | locus YGL253W, strain hxk2, active compounds read low 0.939 | locus YGR135W, strain pre9, active compounds read low 1.05 | locus YGR252W, strain gcn5, active compounds read low 1.08 | locus YHR013C, strain ard1, active compounds read low 1.01 | locus YHR027C, strain rpn1, active compounds read low 0.983 | locus YHR030C, strain SLT2, active compounds read low 0.996 | locus YHR079C, strain IRE1 (second series), active compounds read low 1.02 | locus YHR079C, strain IRE1, active compounds read low 0.992 | locus YHR094C, strain hxt1, active compounds read low 1.04 | locus YHR129C, strain ARP1, active compounds read low 1.02 | locus YHR142W, strain chs7, active compounds read low 0.993 | locus YHR200W, strain rpn10, active compounds read low 1.02 | locus YIL066C, strain RNR3, active compounds read low 1.03 | locus YIL073C, strain SPO22, active compounds read low 1.09 | locus YIL125W, strain kgd1, active compounds read low 0.99 | locus YIR030C, strain dcg1, active compounds read low 1.01 | locus YJL092W, strain hpr5, active compounds read low 0.985 | locus YJL095W, strain BCK1 (second series), active compounds read low 0.971 | locus YJL095W, strain BCK1, active compounds read low 1.1 and 0.993 | locus YJL115W, strain asf1, active compounds read low 0.994 | locus YJL129C, strain trk1, active compounds read low 0.965 | locus YJL134W, strain LCB3, active compounds read low 1.01 | locus YJL154C, strain vps35, active compounds read low 0.983 | locus YJL164C, strain tpk1, active compounds read low 1.02 | locus YJL166W, strain qcr8, active compounds read low 0.984 | locus YJL168C, strain set2, active compounds read low 1.01 | locus YJL187C, strain SWE1 (second series), active compounds read low 1.03 | locus YJL187C, strain SWE1, active compounds read low 0.988 | locus YJR043C, strain POL32, active compounds read low 1.04 | locus YJR066W, strain TOR1, active compounds read low 0.941 | locus YKL009W, strain mrt4, active compounds read low 1.05 | locus YKL068W, active compounds read low 1.01 | locus YKL085W, strain MDH1 (second series), active compounds read low 1.02 | locus YKL085W, strain MDH1, active compounds read low 1.02 | locus YKL160W, strain elf1, active compounds read low 1.02 | locus YKL190W, strain CNB1, active compounds read low 1.01 | locus YKR001C, strain vps1, active compounds read low 1.04 | locus YKR026C, strain gcn3, active compounds read low 0.975 | locus YKR091W, strain srl3, active compounds read low 0.996 | locus YLL001W, strain dnm1, active compounds read low 0.972 | locus YLL026W, active compounds read low 0.996 | locus YLL041C, strain sdh2, active compounds read low 0.993 | locus YLR027C, strain aat2, active compounds read low 0.994 | locus YLR039C, strain RIC1, active compounds read low 1.15 | locus YLR058C, strain SHM2, active compounds read low 1.02 | locus YLR102C, strain apc9, active compounds read low 1.01 | locus YLR113W, strain HOG1, active compounds read low 0.971 | locus YLR221C, strain rsa3, active compounds read low 0.953 | locus YLR258W, strain gsy2, active compounds read low 0.99 | locus YLR262C, strain YPT6 (second series), active compounds read low 0.956 | locus YLR268W, strain sec22, active compounds read low 1.02 | locus YLR320W, strain mms22, active compounds read low 0.979 | locus YLR330W, strain CHS5, active compounds read low 1.03 | locus YLR342W, strain FKS1, active compounds read low 0.997 | locus YLR357W, strain rsc2, active compounds read low 0.989 | locus YLR370C, strain arc18, active compounds read low 0.97 | locus YLR371W, strain rom2, active compounds read low 1.05 | locus YLR384C, strain iki3, active compounds read low 1.01 | locus YLR418C, strain cdc73, active compounds read low 1.09 | locus YML016C, strain PPZ1, active compounds read low 1.01 | locus YML032C, strain rad52, active compounds read low 1.01 | locus YML120C, strain ndi1, active compounds read low 1.01 | locus YML124C, strain tub3, active compounds read low 1 | locus YMR058W, strain fet3, active compounds read low 0.981 | locus YMR078C, strain ctf18, active compounds read low 1.03 | locus YMR125W, strain sto1, active compounds read low 0.982 | locus YMR129W, active compounds read low 0.999 | locus YMR205C, strain PFK2, active compounds read low 1.03 | locus YMR223W, strain ubp8, active compounds read low 1.01 | locus YMR231W, strain pep5, active compounds read low 0.973 | locus YMR263W, strain SAP30, active compounds read low 1.01 | locus YMR307W, strain GAS1, active compounds read low 1.22 | locus YNL067W, strain RPL9B, active compounds read low 1.02 | locus YNL071W, strain lat1, active compounds read low 0.989 | locus YNL153C, strain GIM3, active compounds read low 1.03 | locus YNL183C, strain NPR1, active compounds read low 0.931 | locus YNL209W, strain ssb2, active compounds read low 1.01 | locus YNL233W, strain BNI4, active compounds read low 1.07 | locus YNL248C, strain rpa49, active compounds read low 0.968 | locus YNL250W, strain rad50, active compounds read low 1.03 | locus YNL271C, strain bni1, active compounds read low 1.01 | locus YNL298W, strain CLA4, active compounds read low 1.03 | locus YNL307C, strain MCK1, active compounds read low 1.03 | locus YNL322C, strain KRE1 (second series), active compounds read low 1.01 | locus YNR049C, strain mso1, active compounds read low 0.988 | locus YNR052C, strain pop2, active compounds read low 1.04 | locus YOL006C, strain TOP1, active compounds read low 1.3 | locus YOL012C, strain htz1 1.07 | locus YOL147C, strain pex11, active compounds read low 1.01 | locus YOR001W, strain rrp6, active compounds read low 0.925 | locus YOR061W, strain CKA2, active compounds read low 1.02 | locus YOR069W, strain VPS5, active compounds read low 1.01 | locus YOR070C, strain gyp1, active compounds read low 1.01 | locus YOR080W, strain dia2, active compounds read low 0.971 | locus YOR083W, strain WHI5, active compounds read low 1.03 | locus YOR106W, strain vam3, active compounds read low 1.03 | locus YOR136W, strain idh2, active compounds read low 1.01 | locus YOR144C, strain elg1, active compounds read low 1 | locus YOR184W, strain ser1, active compounds read low 1 | locus YOR231W, strain MKK1, active compounds read low 1 | locus YOR265W, strain rbl2, active compounds read low 0.988 | locus YOR270C, strain vph1, active compounds read low 0.969 | locus YOR290C, strain snf2, active compounds read low 0.994 | locus YOR316C, strain cot1, active compounds read low 1.03 | locus YPL051W, strain arl3, active compounds read low 0.985 | locus YPL078C, strain atp4, active compounds read low 1.03 | locus YPL106C, strain sse1, active compounds read low 1.05 | locus YPL240C, strain hsp82, active compounds read low 0.992 | locus YPL256C, strain CLN2, active compounds read low 0.958 | locus YPR119W, strain clb2, active compounds read low 0.999 | locus YPR141C, strain kar3, active compounds read low 1.01 | locus YPR163C, strain tif3, active compounds read low 1.01 | locus YPR167C, strain met16, active compounds read low 1.03 | strain wtn01, active compounds read low 0.997

From PubChem BioAssay AID1159580 (chemical genetic matrix, 2015)
